The source of these data is PubChem BioAssay (EPA / NIEHS).

The target in test [1] is Estrogen receptor beta (Homo sapiens) (UniProt Q92731). Kind of test: OT_ER_ERbERb_1440: Odyssey Thera (OT) 24-hour HEK293T Protein-Complementation Assay for Estrogen Receptor-beta/-beta Homodimer (AID 2283380).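 Further: fluorescence gain from ER beta LBD homodimer complementation read by laser scanning cytometry; scored as signal increase over DMSO baseline for both agonists and antagonists.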 An outline of the steps:
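HEK293T cells stably expressing human ER-beta LBD (aa 310-547) PCA homodimer pair, dosed 24 h; formaldehyde-fixed, Draq5-stained. Readout: increase in nuclear (agonist) or nuclear plus cytoplasmic (antagonist) fluorescence intensity versus DMSO, gain-of-signal fitting.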

Test [2] has as its target Estrogen receptor (Homo sapiens) (UniProt P03372). Kind of test: OT_ERa_GFPERaERE_0480: Odyssey Thera (OT) 8-hour HeLa Transcription Induction Assay for Estrogen Receptor (AID 2283381; active means hit-call score of the fitted dose curve at least 0.9, where 1 is the maximum; inactive means score below 0.9). An outline of the steps:
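Fluorescent reporter signal, imaged by microscopy and scored with image-analysis algorithms, was taken 8 h after chemical dosing of HeLa cells; activity was fitted upward relative to DMSO.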

Test [3] has the same target. Kind of test: OT_ERa_GFPERaERE_0120: Odyssey Thera (OT) 2-hour HeLa Transcription Induction Assay for Estrogen Receptor (AID 2283382). The essentials: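 HeLa, 384-well, 2 h chemical exposure; GFP reporter induction (ERE), fluorescence microscopy; high content image analysis; positive fitting direction vs DMSO.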
Test [4] addresses Peroxisome proliferator-activated receptor gamma (Homo sapiens) (UniProt P37231). Kind of test: OT_PPARg_PPARgSRC1_0480: Odyssey Thera (OT) 8-hour Protein-Complementation Assay for Peroxisome Proliferator-activated Receptor Gamma / SRC-1 Co-activator (AID 2283387).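 Further: nuclear to cytoplasmic split Venus YFP fluorescence ratio reporting PPARg SRC-1 interaction.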 An outline of the steps:
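Split-YFP (IFP1/IFP2) PPARg/SRC-1 reporter, HEK293T, 37 °C, 5% CO2; 8 h compound; formaldehyde fix + Draq5; high-content imaging, N/C ratio, ≥350 cells/image, positive direction vs DMSO.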

For test [5] the target is unchanged. Kind of test: OT_PPARg_PPARgSRC1_1440: Odyssey Thera (OT) 24-hour Protein-Complementation Assay for Peroxisome Proliferator-activated Receptor Gamma/ SRC-1 Co-activator (AID 2283388).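 Further: nuclear to cytoplasmic ratio of reconstituted Venus YFP fluorescence in fixed imaged cells.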 The essentials:
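Protein-fragment complementation between PPARg and coactivator SRC-1 was measured by fluorescence imaging in transiently transfected HEK293T cells after 24 h treatment. Signal was quantified as N/C ratio in the 488 nm channel, with DMSO as negative control.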

Test [6] is described as follows: ATG_XTT_Cytotoxicity: Cytotoxicity Assessment in the Attagene TRANS-FACTORIAL HepG2 Assay (AID 2283584).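 On AC50: cells exposed to compound for 24 h before reading; active means loss of viability signal versus DMSO baseline.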 The essentials:
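Cells: human HepG2, transiently transfected with MRTU reporter constructs. Exposure 24 h. Readout: XTT, cell number. Baseline/neg ctrl DMSO; loss-of-signal scored.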

Test [7] is described as follows: CEETOX_H295R_11DCORT: CeeTox H295R High-throughput Steroidogenesis Assay for 11-Deoxycortisol (11DCORT) (AID 2283432; active means hit-call score of the fitted dose curve at least 0.9, where 1 is the maximum; inactive means score below 0.9;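 on AC50: 11-deoxycortisol secreted into the medium measured by LC-MS/MS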). The note with it: actives raise or lower the signal. An outline of the steps: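 Steroidogenesis in human H295R cells: 48 h chemical exposure after forskolin priming, 11-deoxycortisol measured by LC-MS/MS.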
Test [8] can be described thus: CEETOX_H295R_OHPREG: CeeTox H295R High-throughput Steroidogenesis Assay for OH-Pregnenolone (OHPREG) (AID 2283434; active means hit-call score of the fitted dose curve at least 0.9, where 1 is the maximum; inactive means score below 0.9). Conditions: actives raise or lower the signal. An outline of the steps: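 Human adrenal H295R cells were prestimulated 48 h with 10 uM forskolin, then exposed 48 h to chemical in 0.1% DMSO. Medium 17alpha-hydroxypregnenolone was quantified by HPLC-MS/MS after MTBE extraction; bidirectional fitting versus DMSO baseline.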

Test [9] is described as follows: CEETOX_H295R_OHPROG: CeeTox H295R High-throughput Steroidogenesis Assay for OH-Progesterone (OHPROG) (AID 2283435; active means hit-call score of the fitted dose curve at least 0.9, where 1 is the maximum; inactive means score below 0.9;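 on AC50: 17alpha-hydroxyprogesterone secreted into medium measured by HPLC-MS/MS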). The note with it: actives raise or lower the signal. An outline of the steps: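 H295R, 10 uM forskolin prestim 48 h; cmpd in 0.1% DMSO 48 h; medium MTBE-extracted, HPLC-MS/MS for OH-progesterone; 7-pt std curve; bidirectional fit vs DMSO; MTT viability, chemicals diluted until viability >/=70%.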

A short description of test [10]: CEETOX_H295R_ANDR: CeeTox H295R High-throughput Steroidogenesis Assay for Androstenedione (ANDR) (AID 2283436; active means hit-call score of the fitted dose curve at least 0.9, where 1 is the maximum; inactive means score below 0.9). The note with it: actives raise or lower the signal. An outline of the steps: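 H295R human adrenal cells (passages ≤10) were exposed to test chemicals for 48 h; androstenedione in medium was MTBE-extracted and quantified by HPLC-MS/MS against a 7-point standard curve. Bidirectional fitting used DMSO as baseline.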

The nature of test [11]: CEETOX_H295R_CORTIC: CeeTox H295R High-throughput Steroidogenesis Assay for Corticosterone (CORTIC) (AID 2283437; active means hit-call score of the fitted dose curve at least 0.9, where 1 is the maximum; inactive means score below 0.9;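 further: corticosterone secreted into medium quantified by mass spectrometry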). The note with it: actives raise or lower the signal. An outline of the steps: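 H295R cells were prestimulated 48 h with 10 uM forskolin, then exposed 48 h to test chemical in 0.1% DMSO. Medium corticosterone was MTBE-extracted and quantified by HPLC-MS/MS; bidirectional fit versus DMSO baseline.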

Test [12] in a line: CEETOX_H295R_CORTISOL: CeeTox H295R High-throughput Steroidogenesis Assay for Cortisol (AID 2283438; active means hit-call score of the fitted dose curve at least 0.9, where 1 is the maximum; inactive means score below 0.9;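 further: cortisol secreted into medium quantified by LC-MS/MS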). Conditions: actives raise or lower the signal. An outline of the steps:
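Forskolin 10 uM 48 h prestim → test cmpd in DMSO (0.1% final) 48 h → medium MTBE-extracted → LC-MS/MS cortisol vs 7-pt std curve. Gain/loss of signal fitted vs DMSO. MTT viability in same wells.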

The nature of test [13]: CEETOX_H295R_DOC: CeeTox H295R High-throughput Steroidogenesis Assay for DOC (AID 2283439; active means hit-call score of the fitted dose curve at least 0.9, where 1 is the maximum; inactive means score below 0.9). Conditions: actives raise or lower the signal. An outline of the steps: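 Readout: 11-deoxycorticosterone in culture medium by reverse-phase C18 HPLC with ESI+ tandem MS after MTBE extraction. Cells: H295R, forskolin-primed (10 uM, 48 h), chemical-treated 48 h; DMSO 0.1% final. Activity fitted bidirectionally versus DMSO.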

The nature of test [14]: CEETOX_H295R_ESTRADIOL: CeeTox H295R High-throughput Steroidogenesis Assay for Estradiol (AID 2283440; active means hit-call score of the fitted dose curve at least 0.9, where 1 is the maximum; inactive means score below 0.9;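 further: estradiol secreted into medium quantified by LC-MS/MS after dansyl derivatisation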). The note with it: actives raise or lower the signal. An outline of the steps: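 Estradiol secreted into the medium was measured by tandem mass spectrometry after liquid-liquid extraction and dansylation. Human H295R cells had been forskolin-primed (10 uM, 48 h) before a 48 h chemical exposure with 0.1% DMSO.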

A short description of test [15]: CEETOX_H295R_ESTRONE: CeeTox H295R High-throughput Steroidogenesis Assay for Estrone (AID 2283441; active means hit-call score of the fitted dose curve at least 0.9, where 1 is the maximum; inactive means score below 0.9;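 further: estrone secreted into medium measured by LC-MS/MS after dansyl derivatization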). The note with it: actives raise or lower the signal. The essentials: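 H295R cells prestimulated 48 h with 10 uM forskolin, then exposed 48 h to chemicals in 0.1% DMSO final; estrone in medium extracted with MTBE, dansyl-derivatized, quantified by HPLC-MS/MS; bidirectional fitting versus DMSO, viability by MTT.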

Test [16] can be described thus: CEETOX_H295R_PROG: CeeTox H295R High-throughput Steroidogenesis Assay for Progesterone (PROG) (AID 2283442; active means hit-call score of the fitted dose curve at least 0.9, where 1 is the maximum; inactive means score below 0.9;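 on AC50: human H295R adrenal cells primed with 10 µM forskolin before dosing; progesterone secreted into medium by H295R cells measured by HPLC-MS/MS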). The note with it: actives raise or lower the signal. An outline of the steps: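 Steps: seed H295R cells and let them adhere overnight; prime 48 h with 10 uM forskolin; dose with compound in DMSO at 0.1% final for 48 h; extract medium steroids with MTBE; measure progesterone by LC-MS/MS. MTT viability was run in the same wells.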

Test [17] can be described thus: CEETOX_H295R_TESTO: CeeTox H295R High-throughput Steroidogenesis Assay for Testosterone (TESTO) (AID 2283457; active means hit-call score of the fitted dose curve at least 0.9, where 1 is the maximum; inactive means score below 0.9;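 further: cells exposed to chemicals for 48 h before medium collection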). The note with it: actives raise or lower the signal. The essentials: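 H295R, passage ≤10, 48 h dosing; media extracted with MTBE → HPLC-MS/MS for testosterone; 7-pt standard curve sets LLOQ/ULOQ; bidirectional fit vs DMSO; MTT viability same wells.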
Test [18] has as its target Retinoic acid receptor RXR-alpha (Homo sapiens) (UniProt P19793). Kind of test: OT_NURR1_NURR1RXRa_1440: Odyssey Thera (OT) 24-hour HEK293T Protein Complementation Assay for Nurr1/retinoid X receptor (RXR) (AID 2283386). The essentials: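 Interaction of Nurr1 with RXRα brings fused reporter fragments together in human HEK293T cells, restoring a functional reporter. Fluorescence intensity is measured 24 h after chemical treatment, and values are analysed in the positive direction against DMSO.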

For test [19] the target is unchanged. Kind of test: OT_NURR1_NURR1RXRa_0480: Odyssey Thera (OT) 8-hour HEK293T Protein Complementation Assay for Nurr1/retinoid X receptor (RXR) (AID 2283385). An outline of the steps: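 8 h compound exposure, HEK293T; Nurr1/RXRα fragment complementation; fluorescence intensity; positive fitting direction vs DMSO baseline.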

Inconclusive results are not listed. The source made the active and inactive calls. How the source made its calls, unless noted: active means hit-call score of the fitted dose curve at least 0.9, where 1 is the maximum; inconclusive means response in the unintended direction; inactive means score below 0.9.

Peroxisome proliferator-activated receptor gamma (Homo sapiens), sequence (P37231 whole entry, looked up): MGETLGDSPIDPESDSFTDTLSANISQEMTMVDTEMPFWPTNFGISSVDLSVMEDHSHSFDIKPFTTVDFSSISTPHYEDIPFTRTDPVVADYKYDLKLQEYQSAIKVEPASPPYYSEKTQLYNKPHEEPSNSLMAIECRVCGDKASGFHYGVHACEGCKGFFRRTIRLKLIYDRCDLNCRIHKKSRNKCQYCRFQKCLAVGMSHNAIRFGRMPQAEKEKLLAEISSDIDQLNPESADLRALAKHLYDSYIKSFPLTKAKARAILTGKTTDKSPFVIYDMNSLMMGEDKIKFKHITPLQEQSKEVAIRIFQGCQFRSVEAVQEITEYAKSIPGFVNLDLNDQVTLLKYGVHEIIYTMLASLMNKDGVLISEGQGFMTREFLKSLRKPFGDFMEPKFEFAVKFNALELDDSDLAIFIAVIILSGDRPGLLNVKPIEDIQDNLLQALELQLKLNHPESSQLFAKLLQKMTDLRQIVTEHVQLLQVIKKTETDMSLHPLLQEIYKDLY
Estrogen receptor beta (Homo sapiens), sequence (Q92731 whole entry, looked up, the tested form may be a part): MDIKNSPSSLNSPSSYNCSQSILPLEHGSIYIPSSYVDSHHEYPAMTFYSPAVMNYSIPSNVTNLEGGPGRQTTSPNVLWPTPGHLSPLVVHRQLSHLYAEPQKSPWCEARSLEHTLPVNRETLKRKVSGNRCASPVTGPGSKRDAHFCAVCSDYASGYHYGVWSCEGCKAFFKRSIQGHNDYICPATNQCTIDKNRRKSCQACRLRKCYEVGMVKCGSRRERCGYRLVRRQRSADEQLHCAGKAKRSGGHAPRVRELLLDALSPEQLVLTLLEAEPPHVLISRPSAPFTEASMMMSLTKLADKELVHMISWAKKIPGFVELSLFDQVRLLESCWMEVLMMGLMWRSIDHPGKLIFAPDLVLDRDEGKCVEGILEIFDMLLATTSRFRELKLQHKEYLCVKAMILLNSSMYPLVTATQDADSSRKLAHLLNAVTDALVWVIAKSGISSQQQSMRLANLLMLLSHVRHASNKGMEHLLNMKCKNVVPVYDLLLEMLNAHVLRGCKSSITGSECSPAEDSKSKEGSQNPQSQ
Retinoic acid receptor RXR-alpha (Homo sapiens), sequence (P19793 whole entry, looked up, the tested form may be a part): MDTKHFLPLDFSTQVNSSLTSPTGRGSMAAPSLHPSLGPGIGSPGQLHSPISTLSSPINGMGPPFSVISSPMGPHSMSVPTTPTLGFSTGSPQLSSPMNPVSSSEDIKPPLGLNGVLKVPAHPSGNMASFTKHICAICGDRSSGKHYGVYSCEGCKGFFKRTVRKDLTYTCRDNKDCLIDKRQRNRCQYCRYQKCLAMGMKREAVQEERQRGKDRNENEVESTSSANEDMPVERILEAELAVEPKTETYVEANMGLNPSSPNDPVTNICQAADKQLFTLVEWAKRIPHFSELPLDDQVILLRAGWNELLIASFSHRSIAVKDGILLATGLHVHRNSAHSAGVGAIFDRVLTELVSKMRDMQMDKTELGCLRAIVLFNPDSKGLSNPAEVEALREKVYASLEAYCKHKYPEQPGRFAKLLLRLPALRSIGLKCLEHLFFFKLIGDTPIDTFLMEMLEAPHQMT
Estrogen receptor (Homo sapiens), sequence (P03372 whole entry, looked up): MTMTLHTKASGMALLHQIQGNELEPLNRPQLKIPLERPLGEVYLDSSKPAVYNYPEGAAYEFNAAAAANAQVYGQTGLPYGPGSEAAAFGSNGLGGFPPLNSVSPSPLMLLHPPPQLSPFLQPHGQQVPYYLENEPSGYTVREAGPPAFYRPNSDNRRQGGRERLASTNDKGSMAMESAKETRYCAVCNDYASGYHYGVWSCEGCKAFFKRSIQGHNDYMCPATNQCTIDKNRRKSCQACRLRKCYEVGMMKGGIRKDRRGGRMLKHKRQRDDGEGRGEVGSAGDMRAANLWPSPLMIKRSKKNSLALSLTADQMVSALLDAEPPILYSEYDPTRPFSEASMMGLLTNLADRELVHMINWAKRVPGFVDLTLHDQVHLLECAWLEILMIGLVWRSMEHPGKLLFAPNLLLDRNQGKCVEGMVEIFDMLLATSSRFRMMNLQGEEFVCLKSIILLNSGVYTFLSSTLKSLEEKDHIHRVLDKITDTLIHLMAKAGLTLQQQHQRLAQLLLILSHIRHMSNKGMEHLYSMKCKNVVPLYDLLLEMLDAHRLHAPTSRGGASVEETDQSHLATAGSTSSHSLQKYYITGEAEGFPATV

With `CCCCCCCC/C=C\CCCCCCCC(=O)O`, the molecule was classed as inactive in test [1], in test [2], in test [3], in test [4], in test [5] and in test [6].
The term AC50 denotes the midpoint of the concentration-response curve, whichever way the signal moves. Consider `NC(=O)N=NC(N)=O`, for which the molecule was classed as inactive in [1], in test [2], in test [4], in test [5] and in [6]. In addition, in test [3], the AC50 is 12100 nM (active).
Take `COCc1c(C(C)C)nc(C(C)C)c(/C=C/[C@@H](O)C[C@@H](O)CC(=O)O)c1-c1ccc(F)cc1`: the AC50 in test [7] is 17.3 nM (active); in test [8], 1.41 nM (active); in test [9], 17.3 nM (active); in [10] it was 22.4 nM (active); in test [11], 13.9 nM (active); in test [13], 10.7 nM (active). The figures for the AC50 in test [16] and in [17] were 6.7 nM (active) and 18.7 nM (active), respectively. Besides, the molecule was classed as inactive in [12], in test [14], in test [15] and in test [6].
`C1=Cc2ccccc2C1`: the molecule was classed as inactive in [2], in test [3], in test [18], in [4], in test [5] and in [6].
Take `COC(=O)c1c(C)cc(O)c(C)c1O`: the concentration at half-maximal activity (AC50) in test [1] was 56400 nM (active); in test [9] it was 26300 nM (active); in test [16], 59500 nM (active). Further, the outcome in [2], in test [3], in test [4], in test [5], in [8] and in [14] was inactive. The molecule was called inactive in [15] and in test [6].
`O=c1cc[nH]c(=S)[nH]1`: the outcome in test [6] was inactive.
Consider `CC(C)=CCC/C(C)=C\C#N`, for which, in test [6], the outcome was inactive.
For the molecule `S=C(NC1CCCCC1)NC1CCCCC1`, the molecule was called inactive in test [7], in [8], in test [9], in [11], in [12] and in test [13]. In addition, the call in [14], in test [15], in [16] and in [6] was inactive.
Regarding `C=CC(=O)NC(C)(C)CS(=O)(=O)O`, the call in test [1], in [2], in test [3], in test [4], in test [5] and in test [6] was inactive.
For `CC(CC=O)CCCC(C)(C)O` (stereo not given), the call in [2], in test [3], in test [19], in [18], in test [4] and in [5] was inactive. Also, the molecule was called inactive in test [6].
Turning to `CCCCCCCC[N+](C)(CCCCCCCC)CCCCCCCC`, the call in test [1], in [2], in test [4] and in [5] was inactive. Moreover, the AC50 in test [3] was 12400 nM (active); in [6], 9480 nM (active).
`c1c[nH]cn1`: the call in test [1], in [2], in test [3], in [4], in test [5] and in [6] was inactive.
For `CCCCCc1ccc(Cl)cc1`, the molecule was classed as inactive in test [2], in test [3], in test [19], in test [18], in [4] and in test [5]. In [6], the result was inactive.
